Laboratory results taken from PubChem BioAssay (NCATS).
Results filed as inconclusive are left out. Active and inactive are the calls of the source. Calls come from the whole dose curve; as a rule, active = well fitted inhibition curve with a large enough effect; inconclusive = small, poorly fitted or top-dose-only effect; inactive = flat fitted curve, though single readings scatter.

What was measured:
[1] = qHTS profiling for inhibitors of Plasmodium falciparum proliferation (AID 504749);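 note: 0% = DMSO vehicle and full inhibition = artemisinin control; nearly all actives have a fitted effect of over 60% in size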; details: P. falciparum in erythrocytes, SYBR Green DNA, 72 h
How it was run: (§1)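 Readout was DNA-dye fluorescence from lysed cultures, ex 485/em 535 nm. Parasitized red cells had grown 72 h with compound; data scaled between 0.29 uM artemisinin and DMSO wells and corrected using vehicle-only plates.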

[2] = tested on: 3D7; experiment: as above; details: P. falciparum in erythrocytes, SYBR Green DNA, 72 h; series mostly up to 28.7 µM
How it was run: as §1

[3] = tested on: 7G8; experiment: as above; details: P. falciparum in erythrocytes, SYBR Green DNA, 72 h; series mostly up to 28.7 µM
How it was run: as §1

[4] = tested on: AA1029; experiment: as above; details: P. falciparum in erythrocytes, SYBR Green DNA, 72 h; series mostly up to 28.7 µM
How it was run: as §1

[5] = tested on: AS120; experiment: as above; details: P. falciparum in erythrocytes, SYBR Green DNA, 72 h; series mostly up to 28.7 µM
How it was run: as §1

[6] = tested on: ATS189; experiment: as above; details: P. falciparum in erythrocytes, SYBR Green DNA, 72 h; series mostly up to 28.7 µM
How it was run: as §1

[7] = tested on: ATS95; experiment: as above; details: P. falciparum in erythrocytes, SYBR Green DNA, 72 h; series mostly up to 28.7 µM
How it was run: as §1

[8] = tested on: C2A; experiment: as above; details: P. falciparum in erythrocytes, SYBR Green DNA, 72 h; series mostly up to 28.7 µM
How it was run: as §1

[9] = tested on: CP185; experiment: as above; details: P. falciparum in erythrocytes, SYBR Green DNA, 72 h; series mostly up to 28.7 µM
How it was run: as §1

[10] = tested on: CP191; experiment: as above; details: P. falciparum in erythrocytes, SYBR Green DNA, 72 h; series mostly up to 28.7 µM
How it was run: as §1

[11] = tested on: CP192; experiment: as above; details: P. falciparum in erythrocytes, SYBR Green DNA, 72 h; series mostly up to 28.7 µM
How it was run: as §1

[12] = tested on: CP194; experiment: as above; details: P. falciparum in erythrocytes, SYBR Green DNA, 72 h; series mostly up to 28.7 µM
How it was run: as §1

[13] = at 28.7 µM (top of the series), parasite line A
[14] = at 28.7 µM (top of the series), parasite line B

Cc1cccc(Nc2ncccc2C(=O)O)c1C
inactive: activity, negative = inhibition [1, 13] 2.92% | activity, negative = inhibition [1, 14] 1.25% | Potency [2] | Potency [3] | Potency [4] | Potency [5] | Potency [6] | Potency [7] | Potency [8] | Potency [9] | Potency [10] | Potency [11] | Potency [12]

CCOC(C)OCC
inactive: activity, negative = inhibition [1, 13] -1.66% | activity, negative = inhibition [1, 14] -9.74% | Potency [2] | Potency [3] | Potency [4] | Potency [5] | Potency [6] | Potency [7] | Potency [8] | Potency [9] | Potency [10] | Potency [11] | Potency [12]

Nc1nc(=O)n([C@@H]2CS[C@H](CO)O2)cc1F
inactive: activity, negative = inhibition [1, 13] 2.36% | activity, negative = inhibition [1, 14] 4.33% | Potency [2] | Potency [3] | Potency [4] | Potency [5] | Potency [6] | Potency [7] | Potency [8] | Potency [9] | Potency [10] | Potency [11] | Potency [12]

O=C1c2ccccc2C(=O)C1c1ccc(F)cc1
inactive: activity, negative = inhibition [1, 13] -6.63% | activity, negative = inhibition [1, 14] 2.77% | Potency [2] | Potency [3] | Potency [4] | Potency [5] | Potency [6] | Potency [7] | Potency [8] | Potency [9] | Potency [10] | Potency [11] | Potency [12]

OC[C@H]1O[C@@H]2O[C@H]3[C@H](O)[C@@H](O)[C@@H](O[C@H]4[C@H](O)[C@@H](O)[C@@H](O[C@H]5[C@H](O)[C@@H](O)[C@@H](O[C@H]6[C@H](O)[C@@H](O)[C@@H](O[C@H]7[C@H](O)[C@@H](O)[C@@H](O[C@H]1[C@H](O)[C@H]2O)O[C@@H]7CO)O[C@@H]6CO)O[C@@H]5CO)O[C@@H]4CO)O[C@@H]3CO
inactive: activity, negative = inhibition [1, 13] 6.28% | activity, negative = inhibition [1, 14] 7.95% | Potency [2] | Potency [3] | Potency [4] | Potency [5] | Potency [6] | Potency [7] | Potency [8] | Potency [9] | Potency [10] | Potency [11] | Potency [12]

CC(CCc1ccc(O)cc1)NCC(O)c1ccc(O)cc1 (configuration not stated)
inactive: activity, negative = inhibition [1, 13] 1.25% | activity, negative = inhibition [1, 14] 15.8% | Potency [2] | Potency [3] | Potency [4] | Potency [5] | Potency [6] | Potency [7] | Potency [8] | Potency [9] | Potency [10] | Potency [11] | Potency [12]

C=CCOc1ccc(CC(=O)O)cc1Cl
inactive: activity, negative = inhibition [1, 13] 8.56% | activity, negative = inhibition [1, 14] 1.68% | Potency [2] | Potency [3] | Potency [4] | Potency [5] | Potency [6] | Potency [7] | Potency [8] | Potency [9] | Potency [10] | Potency [11] | Potency [12]

Cc1cc2nc3c(=O)[nH]c(=O)nc-3n(C[C@H](O)[C@H](O)[C@H](O)COP(=O)(O)OP(=O)(O)OC[C@H]3O[C@@H](n4cnc5c(N)ncnc54)[C@H](O)[C@@H]3O)c2cc1C
inactive: activity, negative = inhibition [1, 13] -1.67% | activity, negative = inhibition [1, 14] 14.9% | Potency [2] | Potency [3] | Potency [4] | Potency [5] | Potency [6] | Potency [7] | Potency [8] | Potency [9] | Potency [10] | Potency [11] | Potency [12]

O=C1N=C2SCCN2C(=O)C1Cc1ccc(Cl)cc1 (configuration not stated)
inactive: activity, negative = inhibition [1, 13] 18.3% | activity, negative = inhibition [1, 14] 17.2% | Potency [2] | Potency [3] | Potency [4] | Potency [5] | Potency [6] | Potency [7] | Potency [8] | Potency [9] | Potency [10] | Potency [11] | Potency [12]

OB(O)O
inactive: activity, negative = inhibition [1, 13] 8.7% | activity, negative = inhibition [1, 14] 9.31% | Potency [2] | Potency [3] | Potency [4] | Potency [5] | Potency [6] | Potency [7] | Potency [8] | Potency [9] | Potency [10] | Potency [11] | Potency [12]

CC(C)CCC[C@@H](C)[C@H]1CC[C@H]2[C@@H]3CC[C@@H]4C[C@H](O)CC[C@]4(C)[C@H]3CC[C@]12C
inactive: activity, negative = inhibition [1, 13] -5.47% | activity, negative = inhibition [1, 14] 5.75% | Potency [2] | Potency [3] | Potency [4] | Potency [5] | Potency [6] | Potency [7] | Potency [8] | Potency [9] | Potency [10] | Potency [11] | Potency [12]

CCC(C)[C@@H](N)C(=O)O (some centres not stated)
inactive: activity, negative = inhibition [1, 13] 11.4% | activity, negative = inhibition [1, 14] 24.4% | Potency [2] | Potency [3] | Potency [4] | Potency [5] | Potency [6] | Potency [7] | Potency [8] | Potency [9] | Potency [10] | Potency [11] | Potency [12]

O=C1[O][Bi][O]c2ccccc21
inactive: activity, negative = inhibition [1, 13] 7.71% | activity, negative = inhibition [1, 14] 1.44% | Potency [2] | Potency [3] | Potency [4] | Potency [5] | Potency [6] | Potency [7] | Potency [8] | Potency [9] | Potency [10] | Potency [11] | Potency [12]

CC(=O)Oc1cc(C(F)(F)F)ccc1C(=O)O
inactive: activity, negative = inhibition ([1]; at 12.8 µM (top of the series), parasite line A) 7.13% | activity, negative = inhibition ([1]; at 12.8 µM (top of the series), parasite line B) 12.5% | Potency [2] | Potency [3] | Potency [4] | Potency [5] | Potency [6] | Potency [7] | Potency [8] | Potency [9] | Potency [10] | Potency [11] | Potency [12]
